Compounds with a hit are over-represented: about 5.9% of the library has one in this group of screens.
HSP90 inh – blocks HSP90-mediated luciferase refolding in reticulocyte lysate; AID 1789; 290,000 compounds, 0.91% hits; Rabbit reticulocyte lysate, luciferase refolding luminescence, 3 h; inhibition, % at 5.6 µM;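 active = inhibition above the screen-wide mean plus 3 SD, computed separately per campaign, cut at about 16% in these data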;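 note: 0% = DMSO wells and 100% = 60 µM geldanamycin wells; inhibitors lower the luminescence because luciferase stays unfolded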
HSF1 inhib – HSF1 inhibition; NIH3T3-HGL HSE-luciferase, MG132-induced, luminescence 8 h; stronger effect = lower value; activity change, negative = inhibition, % at 7.5 µM (by protocol); 300,000 compounds, 0.77% hits; AID 2098;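 active = more than half of replicate wells show activity change below -50%, luminescence cut by over half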;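 note: luciferase reports HSF-1 transcriptional activity via heat shock element; 0% = median of DMSO wells and -100% = zero luminescence signal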
GAA850 FXN act – frataxin GAA850 promoter activation; AID 540364; HEK293 lucGAA850 FXN promoter luciferase reporter, 24 h; percent of 10 µM SAHA response; activation, % at 6 µM; 360,000 compounds, 0.56% hits;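 active = activation above the average of all compounds screened plus 3 SD, cutoff fixed separately per campaign, cut at about 7.5% in these data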;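 note: 0% = DMSO wells and 100% = 10 µM SAHA wells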
HSF-1 act – increases HSF-1 driven luciferase reporter signal | 300,000 compounds, 1.7% hits | activation, % at 9 µM | NIH3T3-HGL HSF-1 luciferase reporter, MG132, 8 h; 100% = twice DMSO control signal;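 active = mean replicate activation of at least 50% with a set share of replicates each reaching 50%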;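 note: 0% = median of the neutral control wells and 100% = twice that signal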
AHR act – activates the human aryl hydrocarbon receptor; P35869; AHR-responsive luciferase reporter cells, luminescence; activation, % at 5 µM; 320,000 compounds, 2.5% hits; AID 2796; in the data active = activation above about 47%;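 note: 0% = vehicle wells and 100% = reference agonist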
DAX1 inh – inhibitors of human orphan nuclear receptor DAX1 (NR0B1); 340,000 compounds, 0.99% hits; HEK293 Gal4-DAX1 luciferase reporter, luminescence; inhibition, % at 6.75 µM; P51843;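 active = inhibition above the mean over all tested compounds plus 3 SD, cut at about 4.2% in these data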;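 note: 0% = DAX1-transfected cells with DMSO and 100% = empty-vector control cells with DMSO; inhibition shows as a rise in luminescence from relieved DAX1 repression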
Target sequence (P51843 207-470 limits assumed): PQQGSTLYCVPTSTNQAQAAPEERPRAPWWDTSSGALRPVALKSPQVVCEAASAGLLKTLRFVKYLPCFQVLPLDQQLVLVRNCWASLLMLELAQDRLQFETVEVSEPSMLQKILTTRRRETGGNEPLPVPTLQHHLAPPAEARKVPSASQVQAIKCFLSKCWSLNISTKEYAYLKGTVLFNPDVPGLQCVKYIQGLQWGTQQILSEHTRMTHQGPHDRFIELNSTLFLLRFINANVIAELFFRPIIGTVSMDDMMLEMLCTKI
An asterisk follows results filed as active; . = no result shown.

SMILES	HSP90 inh	HSF1 inhib	GAA850 FXN act	HSF-1 act	AHR act	DAX1 inh
Nc1ccc(O)c(-c2nc3ccccc3s2)c1	1	-1	2	10	22	1
CCOC(=O)c1cnc(SCCc2ccccc2)nc1N	7	54	7	88*	0	3
CCOc1ncccc1C(=O)NNC(=O)c1ccccc1-n1cccc1	-4	-7	3	4	61*	1
c1cc(-c2cc3cc(N4CCOCC4)ccc3o2)cs1	.	7	-1	10	5	4.8*
COc1ccccc1NC(=O)Nc1cc(C(C)C)ccc1C	3	-7	2	-7	.	0
Cc1ccccc1OCC(O)COc1ccccc1C	.	.	2	.	.	1
O=C(O)C1C2CCC(O2)C1C(=O)Nc1ccc(Br)cc1F (stereo unspecified)	1	-10	4	-8	2	1
CC(=NNC(=S)N1CCCC1)c1ccccn1	.	.	6	.	.	-4
O=C(N/N=C\c1cc2c(cc1[N+](=O)[O-])OCO2)c1cccs1	2	.	2	.	.	3
Cc1ccc2nc(/C(C#N)=C\c3ccc(Oc4ccc(C(F)(F)F)cc4[N+](=O)[O-])cc3)[nH]c2c1	-1	19	0	29	21	2
Cn1c(N)c(C(=O)COC(=O)CSc2ccc3ccccc3c2)c(=O)n(C)c1=O	-1	3	3	7	4	0
CCOC(=O)c1cnn(-c2ccccc2)c1-n1cccc1	3	-74*	0	-77	1	0
O=[N+]([O-])c1ccc(N2CCOCC2)cc1NCc1ccccc1	3	.	4	.	28	2
C/C(=N\NC(=S)NCC(C)(C)C)c1cc(F)cc(F)c1O	5	6	1	12	2	4.7*
COc1ccc(-c2nc(CN3CCN(Cc4cccc(Cl)c4)CC3)c(C)o2)cc1	5	-5	3	15	8	5.8*
CCn1c(COc2ccc3ccccc3c2C)nnc1SCC(=O)Nc1cccc(C(=O)O)c1	-3	2	1	-2	5	1
COCCCN1CCc2[nH]c(=S)[nH]c(=O)c2C1	1	21	1	58*	-1	0
FC(F)(F)c1ccc(C2NCCc3sccc32)cc1 (stereo unspecified)	-2	6	3	32	65*	1
COc1ccc(Cl)cc1NC(=S)NC(=O)c1ccc2c(c1)OCO2	2	13	-3	3	11	0
NNc1nc2c(F)cccc2s1	6	-39	-1	-45	67*	2
CCN(CCNC(=O)CCCn1nc(C)n2c(cc3sccc32)c1=O)c1ccccc1	2	49	-2	74*	12	-1
BrC(=C\c1ccccc1)/C=N/Nc1nc(N2CCOCC2)nc(N2CCOCC2)n1	3	8	6	8	5	-1
C[C@H](CO)N1C[C@H](C)[C@@H](CN(C)CC2CCCCC2)Oc2ccc(NC(=O)Cn3cnnn3)cc2C1=O	.	.	-1	.	1	2
CCc1ccc(C(=O)/C=C/c2ccc([N+](=O)[O-])o2)cc1	2	124	0	155*	1	1
O=C(CSc1cccc2cccnc12)Nc1ccccc1F	1	3	3	10	8	4
SMILES	HSP90 inh	HSF1 inhib	GAA850 FXN act	HSF-1 act	AHR act	DAX1 inh
Cc1cc(N2CCCC2)nc2ccc(NC(=S)NCCCN3CCC(C)CC3)cc12	-2	14	2	54*	0	-1
CCn1c(SCC#N)nc2ccccc2c1=O	-1	7	1	6	3	5.2*
CC(=O)Nc1ccc(S(=O)(=O)NC2=C(N3CCN(c4ccc(F)cc4)CC3)C(=O)c3ccccc3C2=O)cc1	4	61	-2	75*	85*	-1
COC(=O)[C@H](Cc1ccccc1)NC(=O)NCCC1=CCCCC1	2	3	1	11	-1	0
O=C(NCCc1ccccc1)C(=O)NCC(c1ccco1)N1CCOCC1 (stereo unspecified)	1	-3	2	5	5	0
Cc1c(CC(=O)Nc2ccc(Cl)cc2)sc2ccc(Cl)cc12	-1	-4	2	23	2	6.4*
CCc1nc(NCc2cccnc2)c2oc3ccccc3c2n1	0	0	3	14	64*	0
O=C1N=C(N2CCOCC2)S/C1=C\c1ccc(-c2ccccc2Cl)o1	0	-3	0	2	50*	0

High-throughput results (PubChem)
